# Measurements reported in PubChem BioAssay (NCATS).
# Unmarked numbers belong to inactive results. Inconclusive results are not listed. A call without a number means that no potency is given here. The source made the active and inactive calls. The call rests on the fitted dose curve; in most records, active means well fitted curve in the direction sought with a large enough effect; inconclusive means small, poorly fitted or top-dose-only effect, or another doubt; inactive means no such curve, though single readings can be large; an effect the other way counts as inactive or inconclusive.
# Tests used:
# [1] = target: Glutathione peroxidase 1 (Homo sapiens) (UniProt P07203); assay: Primary qHTS Assay for Inhibitors of Recombinant Selenoprotein Glutathione Peroxidase 1 (GPX1) (AID 1845191); further: nearly all actives have a fitted effect of over 65% in size
# Chain of Glutathione peroxidase 1 (Homo sapiens) (P07203 whole entry, looked up): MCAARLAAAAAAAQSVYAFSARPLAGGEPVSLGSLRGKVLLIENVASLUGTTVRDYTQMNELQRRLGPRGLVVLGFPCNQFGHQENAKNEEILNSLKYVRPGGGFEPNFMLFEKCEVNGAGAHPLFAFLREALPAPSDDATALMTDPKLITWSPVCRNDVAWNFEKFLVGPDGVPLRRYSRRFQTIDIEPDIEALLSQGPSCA
# Procedure, shortened: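 10 nM GPX1 + cpd, 30 min RT; start w/ 1 mM GSH, 0.5 mM cumene hydroperoxide, 0.5 mM NADPH, 100 nM GR, 0.01% BSA; buffer 50 mM Tris-HCl pH 7.5, 2 mM EDTA, 150 mM NaCl; Fl 340/450, 0 & 15 min.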
# [2] = target: Phospholipid hydroperoxide glutathione peroxidase GPX4 (Homo sapiens) (UniProt P36969); assay: Primary qHTS Assay for Inhibitors of Recombinant Selenoprotein Glutathione Peroxidase 4 (GPX4) (AID 1845192); further: nearly all actives have a fitted effect of over 65% in size; further: potency means the concentration at half of the fitted maximal effect
# Chain of Phospholipid hydroperoxide glutathione peroxidase GPX4 (Homo sapiens) (P36969 whole entry, looked up): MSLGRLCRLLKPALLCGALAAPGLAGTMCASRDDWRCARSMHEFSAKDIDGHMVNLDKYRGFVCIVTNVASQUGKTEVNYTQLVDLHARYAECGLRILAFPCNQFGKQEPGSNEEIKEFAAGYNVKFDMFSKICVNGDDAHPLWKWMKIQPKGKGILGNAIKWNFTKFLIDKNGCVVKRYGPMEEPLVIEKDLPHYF
# Procedure, shortened: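 NADPH consumption, followed by fluorescence at 340/450 nm between 0 and 15 min, reports GPX4 activity via coupled glutathione reductase (100 nM). Enzyme 200 nM was pre-exposed to compound 30 min; 0.5 mM cumene hydroperoxide and 1 mM GSH served as substrates.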
# [3] = target: Luciferin 4-monooxygenase (Photinus pyralis) (UniProt P08659); assay: Primary firefly luciferase (FLuc) qHTS assay for identification of artifact compounds. (AID 1845220); further: nearly all actives have a fitted effect of over 60% in size
# Procedure, shortened: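 FLuc 10 nM; luciferin 10 uM; ATP 10 uM; Tris-acetate pH 7.6, Mg-acetate 10 mM; 15 min RT preincubation; 5 min reaction; luminescence.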
# [4] = Primary fluorescence-based thiol-reactive (MSTI) qHTS assay for identification of artifact compounds. (AID 1845221); further: nearly all actives have a fitted effect of over 65% in size; further: potency means the concentration at half of the fitted maximal effect;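 on activity change, negative = thiol reactive: series mostly up to about 54 µM; thiol-reactive compounds lower the probe fluorescence signal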
# Procedure, shortened: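 A multi-concentration qHTS design tested compounds against 4 uM MSTI, pH 7.4 phosphate-buffered saline. Plates were protected from light for 1 h at room temperature before imaging fluorescence.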
SMILES,Potency [1],Potency [2],Potency [3],Potency [4],outcome [3],"activity change, negative = thiol reactive [4]"
CCN1C[C@]2(COC)[C@H](O)C[C@H](OC)[C@]34[C@@H]5C[C@]6(O)[C@H](OC(=O)c7ccccc7)[C@@H]5[C@@](O)([C@H]([C@H](OC)[C@H]23)[C@@H]14)[C@@H](O)[C@@H]6OC,inactive,inactive,inactive,,,
COC1C(O)C(OC2CCC3(C=O)C(CCC4C3CCC3(C)C(C5=CC(=O)OC5)CCC43O)C2)OC(C)C1OC1OC(CO)C(O)C(O)C1O (configuration not stated),inactive,inactive,inactive,inactive,,
CC(CCc1ccc(O)cc1)O[C@@H]1O[C@H](CO[C@H]2OC[C@](O)(CO)[C@H]2O)[C@@H](O)[C@H](O)[C@H]1O (some centres not stated),inactive,inactive,inactive,,,
O=C1C[C@@H]2OCC=C3CN4CC[C@]56c7ccccc7N1[C@H]5[C@H]2[C@H]3C[C@H]46,inactive,inactive,inactive,,,
COC(=O)C1(C)CCC(O)C2(C)c3cc(O)c(C(C)C)cc3C(O)C(OC(C)=O)C12 (configuration not stated),inactive,inactive,inactive,,,
Cn1ncnc1COc1nn2c(-c3c(F)cccc3F)nnc2cc1C1CCC1,inactive,inactive,inactive,,,
CC(C)[C@@H](CN1CC[C@@](C)(c2cccc(O)c2)[C@@H](C)C1)NC(=O)[C@H]1Cc2ccc(O)cc2CN1,inactive,inactive,inactive,inactive,,
COC(=O)C12C(=O)C(C)(O)C(=O)C1(C)C(C)=CC1C34CCC(OC3=O)C(C)(CO)C4CCC12C (configuration not stated),inactive,inactive,inactive,2.6 µM (active),,
CN(C)CCc1c[nH]c2ccc(CN3CCN(C)S3(=O)=O)cc12,inactive,inactive,inactive,inactive,,
CCC1NC(=O)C2C(Cl)C(Cl)CN2C(=O)C(C(C)O)NC(=O)CC(c2ccccc2)NC(=O)C(CO)NC1=O (configuration not stated),inactive,inactive,inactive,,,
C[C@H](NC(=O)Cc1cc(F)cc(F)c1)C(=O)N[C@@H]1N=C(c2ccccc2)c2ccccc2N(C)C1=O,inactive,inactive,inactive,inactive,,
COc1cc(CCNCc2ccccc2O)c(OC)cc1C#N,inactive,inactive,inactive,inactive,,
C=C(C)[C@H]1O[C@H]2CC[C@@]3(C)[C@@](O)(CC[C@H]4[C@@H]5OC(C)(C)[C@H]6C[C@@H]7C(=C)Cc8c(Cl)cc9[nH]c(c5c9c8[C@@]76O)[C@@]43C)[C@]23O[C@@H]3[C@H]1O,inactive,inactive,inactive,,,
CC(C)(C)c1cc(C(C)(C)C)c2c(c1)C(O)(C(F)(F)F)C(=O)O2 (configuration not stated),inactive,inactive,inactive,,,
CN1C(=O)c2ccccc2NC(=O)C1Cc1ccccc1 (configuration not stated),inactive,inactive,inactive,,,
C=C(CO)C(=O)O[C@H]1C/C(C)=C/CC/C(CO)=C/[C@H]2OC(=O)C(=C)[C@H]12,inactive,inactive,inactive,inactive,,
COC1CC(OC2CCC3(C=O)C(CCC4C3CCC3(C)C(C5=CC(=O)OC5)CCC43O)C2)OC(C)C1OC1OC(CO)C(O)C(O)C1O (configuration not stated),inactive,inactive,inactive,,,
COc1c(C(C)C)cc2c(c1O)[C@@]1(C(=O)O)CCCC(C)(C)C1CC2 (some centres not stated),inactive,inactive,inactive,,,
CCC(C)(C#N)O[C@@H]1O[C@H](CO)[C@@H](O)[C@H](O)[C@H]1O (some centres not stated),inactive,inactive,inactive,,,
C[C@@]1(C(=O)O)CC[C@]2(C)CC[C@]3(C)C4=CC(=O)c5cc(O)c(O)cc5[C@]4(C)CC[C@@]3(C)[C@@H]2C1,inactive,inactive,inactive,,,
CC1C/C=C/C(O)C(O)CC/C=C/c2cc(O)cc(O)c2C(=O)O1 (configuration not stated),inactive,inactive,inactive,,,

SMILES,Potency [1],Potency [2],Potency [3],Potency [4],outcome [3],"activity change, negative = thiol reactive [4]"
COC1=CC(=O)O[C@@H](CCc2ccccc2)C1,inactive,inactive,inactive,,,
C[C@]12CC[C@H]3[C@@H]([C@H](O)CC4=CC(=O)CC[C@@]43C)[C@@H]1CC[C@@H]2O,inactive,inactive,inactive,,,
C/C=C(\C)C(=O)OC1CC2C(CC=C3CC(OC4CC(OC)C(OC5CC(OC)C(OC6OC(C)C(OC7OC(CO)C(O)C(O)C7O)C(OC)C6O)C(C)O5)C(C)O4)CCC32C)C2(O)CCC(C(C)=O)C12C (configuration not stated),inactive,inactive,,,inactive [at 11.6 µM],
CN1C(=O)c2ccccc2NC(=O)[C@]12O[C@@H]2c1ccccc1,inactive,inactive,inactive,,,
COC1CC(OC2CCC3(C)C(CCC4C3CCC3(C)C(C5=CC(=O)OC5)C(OC(C)=O)CC43O)C2)OC(C)C1OC1OC(CO)C(O)C(O)C1O (configuration not stated),inactive,inactive,inactive,,,
COC1CC(O[C@H]2CC[C@@]3(C)C(=CCC4C3C(O)[C@@H](O)[C@]3(C)[C@@H](C(C)=O)CC[C@]43O)C2)OC(C)C1OC1CC(OC)C(OC2OC(C)C(O)C(O)C2O)C(C)O1 (some centres not stated),inactive,inactive,,,inactive [at 11.6 µM],105% [at 11.5 µM]
C=C[C@H]1[C@H](O[C@@H]2O[C@H](CO)[C@@H](O)[C@H](O)[C@H]2O)OC=C2C(=O)OCC[C@H]21,inactive,inactive,inactive,,,
N#C[C@@H](O[C@@H]1O[C@H](CO[C@@H]2O[C@H](CO)[C@@H](O)[C@H](O)[C@H]2O)[C@@H](O)[C@H](O)[C@H]1O)c1ccccc1,inactive,inactive,inactive,,,
CC1=C2C[C@H]3[C@@H](CC=C4C[C@@H](O)CC[C@@]43C)[C@@H]2CC[C@]12O[C@@H]1C[C@H](C)CN[C@H]1[C@H]2C,inactive,inactive,inactive,,,
C[C@]12CC[C@@H](O)C[C@H]1CC[C@@H]1[C@@H]2CC[C@]2(C)C(=O)CC[C@@H]12,inactive,inactive,inactive,inactive,,
CC(=O)OC1CC(O)C(C)(C)C2CC(OC(C)=O)C3(C)C(CCC4(C)C(c5ccoc5)C(=O)C5OC543)C12C (configuration not stated),inactive,inactive,inactive,inactive,,
CCc1[nH]c2ccc(OC)cc2c1CCN(C)C,inactive,inactive,inactive,,,
OCCCCC#Cc1cncc(OC[C@@H]2CCN2)c1,inactive,inactive,inactive,inactive,,
CO[C@@H]1[C@H](O)[C@@H](O[C@@H]2C[C@H]3CC[C@@H]4C(CC[C@]5(C)[C@@H](C6=CC(=O)OC6)CC[C@]45O)[C@@]3(C)[C@H](O)C2)O[C@H](C)[C@@H]1O[C@@H]1O[C@H](CO)[C@@H](O)[C@H](O)[C@H]1O (some centres not stated),inactive,inactive,inactive,,,
COC1CC(=O)C23C(=O)NC(CC(C)C)C2C(C)=C(C)C(OO)C3/C=C(\C)CCC(O)C1O (configuration not stated),inactive,inactive,inactive,,,
CC(C)=C1CC[C@]23CO[C@H](C2)[C@@](O)(C(=O)O)CCC13 (some centres not stated),inactive,inactive,inactive,,,
CC(=O)OC12C(O)C(C)C3(O)C4C=C(C)C(=O)C4CC(CO)=CC3C1C2(C)C (configuration not stated),inactive,inactive,inactive,,,
CC(C)(O)[C@H]1O[C@H]2CC[C@@]3(C)[C@@](O)(CC[C@H]4Cc5c([nH]c6ccccc56)[C@@]43C)C2=CC1=O,inactive,inactive,inactive,,,
CC[C@H]1CN2CC[C@H]1C[C@@H]2[C@@H](O)c1ccnc2ccc(OC)cc12,inactive,inactive,inactive,inactive,,
O=C1C2CC=CCC2C(=O)N1SC(Cl)(Cl)Cl (configuration not stated),,14.1 µM (active),,,,
Clc1ccc(OCC2=NCCN2)cc1Cl,inactive,inactive,inactive,inactive,,
